Source: PubChem BioAssay
The list is not random: actives were taken first. Their share in the collection is about 2.5%.
GALK inhibitor – GALK (human) enzyme inhibition; P51570; recombinant GALK, Kinase-Glo ATP luminescence, 1 h; Potency, µM (titrated, usually from 57.5 µM), inactives show at the top dose activity, negative = inhibition, usual class: inhibitors; 44,000 tested, under 10 active;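 note: plate controls were full GALK reaction for no effect and reaction lacking GALK for full effect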
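Luminescent ATP-depletion readout (Kinase-Glo Plus) after 1 h room-temperature incubation of human GALK (5 nM) with galactose 100 µM and ATP 35 µM, pH 8.0 HEPES/Mg2+ buffer; compounds tested in qHTS format.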
HTT promoter inh – inhibits huntingtin promoter activity; HEK293 HTT promoter firefly luciferase reporter, 24 h; Potency, µM (doses to about 57.5 µM), for the others: at the highest dose activity change, negative = inhibition, usual class: inhibitors; 48,000 compounds, 0.93% hits; note: potency is the fitted concentration of half-maximal effect; nearly all actives have a fitted effect of over 50% in size
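Firefly luciferase readout (Dual-Glo, 10 min RT) after 24 h, 37 °C compound exposure (final up to 57.5 uM) of HEK293 reporter cells cultured 24 h beforehand; PTC124 at 50 uM final as control inhibitor; activity scaled vehicle 0%, zero RLU -100%.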
HTT-AS promoter – HTT-AS promoter activation. HEK293 HTT-AS promoter firefly luciferase reporter, 24 h; response scale: percent change from vehicle, -100% = no light. Potency, µM (top dose mostly 57.5 µM), for the others: top-dose activity change, positive = activation, most hits filed as activators. 48,000 compounds, 0.24% hits; note: potency is the fitted concentration of half-maximal effect; nearly all actives have a fitted effect of over 55% in size
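Quantitative HTS used concentration series of up to 57.5 uM final on HEK293 luciferase reporter cells, 24 h at 37 degrees C. Readout was Dual-Glo firefly luminescence.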
NTMT1 inhibitor – NTMT1 methyltransferase inhibition | NTMT1 MTase-Glo SAH luminescence, purified enzyme | Potency, µM (doses to about 114 µM), without a hit: at the top dose activity change, negative = inhibition, actives largely listed as inhibitors | 59,000 compounds, 2.5% hits | AID 1645870;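 note: potency is the fitted concentration of half-maximal effect; plate controls were DMSO vehicle for no effect and no enzyme for full effect; nearly all actives have a fitted effect of over 65% in size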
FH mod – Identification of activators of human fumarate hydratase by quantitative high-throughput screening; Fumarate hydratase, mitochondrial (Homo sapiens), P07954; Potency, µM (doses to about 79.9 µM), inactives show at the highest dose activity change, negative = inhibition, hits mostly inhibitors; FH coupled MDH/diaphorase resazurin fluorescence, 15 min; 54,000 compounds, 0.22% hits; AID 1347055, 2019; note: potency is the fitted concentration of half-maximal effect; % is set by controls: 0 for no effect and ±100 for the full control effect; the screen sought activators but most active calls are inhibition curves; nearly all actives have a fitted effect of over 45% in size
Target sequence (P07954 whole entry, looked up): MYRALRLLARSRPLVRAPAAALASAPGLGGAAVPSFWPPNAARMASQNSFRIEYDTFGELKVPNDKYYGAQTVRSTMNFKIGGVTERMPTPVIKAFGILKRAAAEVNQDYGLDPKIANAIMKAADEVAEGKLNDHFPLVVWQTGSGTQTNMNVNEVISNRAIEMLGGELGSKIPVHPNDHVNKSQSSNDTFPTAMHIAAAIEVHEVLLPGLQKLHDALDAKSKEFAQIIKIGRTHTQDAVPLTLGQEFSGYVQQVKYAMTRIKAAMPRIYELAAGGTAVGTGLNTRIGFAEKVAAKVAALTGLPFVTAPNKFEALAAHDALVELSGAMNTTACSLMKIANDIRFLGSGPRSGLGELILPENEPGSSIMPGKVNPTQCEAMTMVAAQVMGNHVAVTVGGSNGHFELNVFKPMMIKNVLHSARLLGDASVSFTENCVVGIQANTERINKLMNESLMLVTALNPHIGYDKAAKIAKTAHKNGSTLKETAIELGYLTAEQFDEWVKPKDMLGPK
The depositor's hits bear a star; ? = inconclusive; . = not tested or not shown; ! = not confirmed by another sample; [ ] = another dose, or the depositor's remark. Calls come from the whole dose curve; as a rule, active = well fitted curve in the direction sought with a large enough effect; inconclusive = small, poorly fitted or top-dose-only effect, or another doubt; inactive = no such curve, though single readings can be large; an effect the other way counts as inactive or inconclusive.

SMILES	GALK inhibitor	HTT promoter inh	HTT-AS promoter	NTMT1 inhibitor	FH mod
COc1cc(O)c(C(CC(=O)N2CC(C)CC(C)C2)c2ccc3c(c2)OCCO3)c(OC)c1 (stereo unspecified)	.	.	.	43%	.
COc1ccccc1N1CCN(CC(O)COc2ccc(C)cc2C(C)(C)C)CC1 (stereo unspecified)	0%	?	-27%	?	-32%
Cc1ccc(NS(=O)(=O)c2cc3c(cc2NCC(C)(C)O)NC(=O)CC3)cc1C	.	.	.	-8%	.
C[n+]1cc(NC(=O)c2cccc(C(=O)Nc3cc4ccccc4[n+](C)c3)n2)cc2ccccc21	.	.	.	50µM*	?
COC(=O)c1c(NC(=O)CCCOc2cccc(C)c2)sc2c1C(C(=O)OC)CC2 (stereo unspecified)	-4%	?	-26%	14µM*	-14%
CC(C)(C)c1ccc(S(=O)(=O)c2cnc(SCC(=O)Nc3ccc(F)c(Cl)c3)[nH]c2=O)cc1	20µM*	4%	-10%	25µM*	?
O=C1OC2(c3ccccc31)c1cc(Br)c(O)c(Br)c1Oc1c2cc(Br)c(O)c1Br	.	2%	-10%	50µM*	?
CC(C)(C)C(=O)N1N=CC[C@H]1c1ccccc1	.	.	.	10%	.
CC(C)(C)C1CCc2c(sc(NC(=O)CCC(=O)O)c2C(=O)Nc2ccccc2C(F)(F)F)C1 (stereo unspecified)	-1%	?	-55%	45µM*	?
Cc1ccc(-n2ncc3c(NCCCN4CCOCC4)ncnc32)cc1Cl	-1%	?	-7%	?	-14%
CCCc1ccc(NC(=O)c2ccc3c(c2)NC(=O)CS3)cc1	.	.	.	-1%	.
Cc1cccc(N2CCN(c3ccc(NC(=O)c4ccccc4)cc3C(=O)O)CC2C)c1 (stereo unspecified)	1%	-10%	-10%	-5%	-4%
N#Cc1nc(Nc2cc(F)cc(F)c2)c2ncn(CCN3CCCC3)c2n1	.	.	.	-8%	.
CS(=O)(=O)c1ccc([C@@H](CC2CCCC2)C(=O)Nc2nccs2)cc1	.	.	.	3%	.
CCOc1ccc(CCNC(=O)CCc2c(C)nc3c(c(C)nn3-c3ccccc3)c2C)cc1OCC	8%	-22%	-36%	89µM*	-20%
CSc1ccc(/C=C/c2nc3ccccc3n2S(=O)(=O)c2cccc(Cl)c2)cc1	13%	?	-70%	6.3µM*	-13%
Cc1cccc(-n2ncc3c(Nc4c(C)cc(C)cc4C)ncnc32)c1	1%	?	-23%	?	-27%
CN(C)CCNC(=O)NC[C@H]1CC[C@@H]2[C@H](O1)c1cc(C(F)(F)F)ccc1N[C@H]2c1ccccc1	.	.	.	-14%	.
COc1ccc2nc3n[nH]c(C)c3c(NCCOCCO)c2c1	.	.	.	20µM*!	-1%
COC(=O)c1c(SC)nc2ccccc2c1OCc1cccc(C)c1	0%	-16%	-5%	-5%	-13%
CSc1ccc(CCNC(=O)CCc2c(C)nc3cc(-c4ccccc4)nn3c2C)cc1	1%	2µM*	-68%	0%	1%
CC(C)c1ccc(NC(=O)Cn2c(=O)oc3cc(S(=O)(=O)N4CCCC4)ccc32)cc1	5%	14µM*	-48%	0%	-22%
Cc1cc(C)n2ncc(C(=O)Nc3cccc(C(F)(F)F)c3)c2n1	.	.	.	18%	.
CCS(=O)(=O)N1CCc2cc(C(=O)Nc3cccc(C(C)=O)c3)ccc21	-9%	20%	0%	?	-7%
CN(CC(=O)Nc1cccc(N2CCOCC2)c1)Cc1c(O)ccc2ccccc12	.	.	.	-12%	.
SMILES	GALK inhibitor	HTT promoter inh	HTT-AS promoter	NTMT1 inhibitor	FH mod
CC1(c2ccccc2)CC(C)(C)N(C(=O)c2ccccc2Cl)c2ccccc21 (stereo unspecified)	-2%	-28%	-39%	-1%	-9%
COc1ccc(NS(=O)(=O)c2ccc3c(c2)[C@H]2C=CC[C@H]2[C@@H](c2ccc(C(=O)O)cc2)N3)cc1	?	-3%	-3%	?	35µM*
Cc1ccc(-c2cc(C(=O)Nc3ccc(-c4noc(=O)[nH]4)cc3)c3ccccc3n2)cc1C	.	.	.	45µM*	.
Cc1cccc(N2CCN(c3ccc(C(=O)O)cc3NC(=O)c3cccc(Cl)c3)CC2C)c1 (stereo unspecified)	0%	-4%	-12%	79µM*	-25%
CCOc1ccc(CNS(=O)(=O)c2ccc(-c3coc(C)n3)cc2)cc1OC	-6%	25µM*	-37%	-2%	-6%
Cc1ccc2oc(-c3ccc(Cl)cc3)c(O)c(=O)c2c1	0%	89%	2.5µM*	7%	13%
CCCc1ncc(C[n+]2ccccc2C)c(N)n1	.	8%	-7%	35µM*	-3%[53.3 µM]
CCOC(=O)c1ccc(Nc2nc3nonc3nc2Nc2cccc(C)c2C)cc1	-2%	2.2µM*	-87%	9%	?
Fc1ccc(-c2nnc(CCCCSc3nnc(-c4cccc5ccccc45)o3)o2)cc1	.	.	.	7%[57.5 µM]	.
COc1cc2ccccc2cc1C(=O)Nc1ccc2oc(-c3cccc(Cl)c3Cl)nc2c1	0%	9%	3%	79µM*	-9%
COc1ccc(/C=C/C(=O)Nc2ccccc2C(=O)O)cc1OC	.	.	.	25%[57.5 µM]	-7%
Cc1cc(N2CCOCC2)cc2[nH]c(-c3c(NCC(O)c4cccc(Cl)c4)cc[nH]c3=O)nc12 (stereo unspecified)	.	.	.	0%	?
CCOC(=O)C1CCN(c2ccc(NCc3ccc(-c4ccc(C#N)cc4)o3)cc2)CC1	.	.	.	-5%[57.5 µM]	.
CCc1oc2ccccc2c1C(=O)c1cc(I)c(O)c(I)c1	.	-12%	-25%	20µM*	?
CCOc1ccc(NCc2cccn2-c2nnc(N3CCC(C(=O)NCc4ccccc4Cl)CC3)s2)cc1	5%	22µM*	-57%	-3%	-16%
Cc1noc(C)c1-c1cc(O)cc(C(O)c2ccccc2)c1 (stereo unspecified)	.	.	.	1%[57.5 µM]	5%
COc1ccc(NC(=O)Nc2ccc(-c3nc4ccccc4[nH]3)cc2)cc1OC	.	.	.	-1%	.
Cc1cc(N[S+](=O)([O-])c2ccc(NC(=O)Cc3ccc4c(c3)OCCO4)cc2)no1	.	.	.	8%	.
CCNCCc1ccc(CN(CC)c2cc(OC)ccc2[C@@H]2CCc3cc(O)ccc3C2)cc1	.	.	.	45µM*	.
O=S(=O)(Nc1ccc(-c2cccnc2)c2cccnc12)c1cccc(C(F)(F)F)c1	.	.	.	14%	.
Cc1nc(NC(=O)N2CCC[C@@H]2C(N)=O)sc1-c1ccnc(C(C)(C)C(F)(F)F)c1	.	-22%	-7%	30µM*	-6%[53.3 µM]
